For 84 compounds, activity change, negative = inhibition results are on record in PubChem BioAssay AID1259415 (National Center for Advancing Translational Sciences (NCATS), 2018).

The whole screen tested about 410,000 compounds, of which about 18,000 (4.4%) were called active. Roughly 7% stayed inconclusive and do not appear here. This excerpt belongs to a sample that is enriched for actives. Unmarked numbers belong to inactive results. Rule as the data show it: active = activity change below about -60%; inconclusive = no clear call, values can overlap the other calls; inactive = above about -39%.
% is scaled to controls: 0 for no effect and ±100 for the full control effect.

The test is described as follows: qHTS Assay for inhibitors of the human cytomegalovirus (HCMV). As to conditions: HFF cells, HCMV-luciferase reporter, 72 h; at 57.5 µM; active compounds read low. The method in brief: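 Steps: HFFs plated, 16 h 37C; compounds added; HCMV-luciferase added to MOI 1 PFU/cell; 72 h 37C; OneGlo reagent, 5 min room temperature; luminescence read, normalized to controls.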
For `O=C(CC1C(=O)NCCN1Cc1ccc(-c2ccccc2)cc1)NCc1ccncc1` (centres undefined), the activity change, negative = inhibition was 11.9%.
Take `O=C(COC(=O)Cc1c[nH]c2ccccc12)NCCc1ccccc1`: the activity change, negative = inhibition is 10.5%.
Then `CCOc1cccc(NC(=O)CSc2ncc(-c3ccc(Cl)cc3)[nH]2)c1`, with -2.16%.
Take `COc1ccccc1CNc1nccn(-c2ccc(F)cc2)c1=O`: the activity change, negative = inhibition was 18.6%.
Take `Cc1ccc(C(=O)CSc2nc(-c3ccccc3)nc3c2CCCC3)c(C)c1`: the activity change, negative = inhibition is 2.92%.
Then `Cc1nc2c(C(=O)NCc3ccc4c(c3)OCO4)c[nH]n2c(=O)c1Cc1ccccc1F`, with -7.59%; and `Cc1sc(C2C(C#N)=C(N)N(c3cccc(Cl)c3)C3=C2C(=O)CCC3)cc1CN1CCOCC1` (centres undefined), with -21.6%.
Turning to `O=C(Nc1cccc(C(=O)O)c1)/C(=C\c1ccccc1)NC(=O)c1ccc(Br)o1`, the activity change, negative = inhibition was 23.2%.
As for `CCCCN1C(N)=NC[C@@H]1CC1CCCCC1`, the activity change, negative = inhibition was -18.4%.
For the compound `COC(=O)N(NC(=O)C(O)(C(C)C)C(C)C)c1ccccc1`, the activity change, negative = inhibition is 2.98%.
`CCCCC(=O)Nc1ccc(C(=O)Nc2cc(C(F)(F)F)ccc2Cl)cc1`: the activity change, negative = inhibition is -64% (active).
In the case of `CCCCOCCCNC(=O)C[C@@H]1C[C@@]2(C(=O)OCC)CCCC=C2N(CCC2=CCCCC2)C1=O`, the activity change, negative = inhibition is 22.8%.
With `Cc1nn(CC(=O)NCCc2ccccc2)c(=O)c2c1sc1ccccc12` the figure was 0.0704%.
With `CCN(CCCNC(=O)c1cc(Nc2ccc(OC)cc2)nc2ccccc12)c1cccc(C)c1` the figure was -61.5% (active); with `COC(=O)c1ccc(NC(=S)NN2CCOCC2)cc1`, 35.3%.
With `Cc1c(C)n(Cc2ccc(Cl)cc2)c2ccc(C(=O)NCCc3ccc(S(N)(=O)=O)cc3)cc12`, the activity change, negative = inhibition was 0%.
As for `O=C(NCCc1ccccc1)c1cnc2sc(N3CCCC3)nn2c1=O`, the activity change, negative = inhibition is -22.6%.
Then `Fc1ccc(CSc2nnc(-c3cc4c(s3)-c3ccccc3CC4)o2)cc1`, with 20.4%.
As to `Cc1cccnc1C(NC(=O)C1CCN(Cc2ccc(Cl)c(Cl)c2)CC1)c1ccc(Cl)cc1` (centres undefined), the activity change, negative = inhibition is -88.1% (active).
For `Cc1cc2nc(-c3ccc(NC(=O)c4cc5ccccc5o4)cc3)oc2cc1C`, the activity change, negative = inhibition was 98.1%.
Take `CCOC(=O)c1ccc(CSc2nnc3cc(C)c4ccccc4n23)cc1`: the activity change, negative = inhibition was 0.725%.
Turning to `CN1CCN(/N=C/c2c[nH]c3ccccc23)CC1`, the activity change, negative = inhibition was 41%.
In the case of `Cc1cccn2c(=O)c(/C=C(\C#N)C(N)=O)c(N3CCCCCC3)nc12`, the activity change, negative = inhibition was -70.1% (active).
Then `CCOC(=O)c1c(NC(=O)CSc2nnc(CNc3ccc(C)cc3C)o2)sc(C)c1C`, with 3.08%.
For the compound `Cc1ccc(C)c(S(=O)(=O)N(C)c2ccc(OC(=O)C3CCN(C(=O)c4ccc(F)cc4)CC3)cc2)c1`, the activity change, negative = inhibition was -83.9% (active).
In the case of `CCCCn1c(N)c(N(CC)C(=O)/C=C/c2ccco2)c(=O)[nH]c1=O`, the activity change, negative = inhibition is 14.2%.
In the case of `Cc1cc(NC(=O)c2cc(-c3cccs3)on2)nn1Cc1ccc(Cl)cc1`, the activity change, negative = inhibition was -28.3%.
For the compound `CCOC(=O)[C@]12CCC=C1N(CCC1=CCCCC1)C(=O)[C@H](CC(=O)NCc1ccc(C)o1)C2`, the activity change, negative = inhibition is -0.404%.
With `O=c1c2ccccc2ncn1CCc1ccncc1`, the activity change, negative = inhibition was 16.6%.
With `Cc1ccccc1CSc1nc(-c2ccccc2)nc2c1Cc1c(CO)cnc(C)c1O2` the figure was 8.94%; with `Cc1nn(CC(=O)O)c(=O)c2cc3cc(F)ccc3n12`, 31%.
Take `CN(Cc1ccccc1)C(=O)c1cn(C)c2ccc(S(=O)(=O)N(C)C3CCCCC3)cc2c1=O`: the activity change, negative = inhibition is 13.4%.
With `COc1cc([C@H](Cc2ccccc2)NC(C)=O)oc(=O)c1`, the activity change, negative = inhibition is -10.1%.
Regarding `Cc1ccc(C)c(N2CCN(C(=O)Cn3ncc4c(=O)oc5ccc(C)cc5c43)CC2)c1`, the activity change, negative = inhibition was 4.14%.
`COc1ccc(C(=O)NC2CC(C)(C)NC(C)(C)C2)cc1OC`: the activity change, negative = inhibition is 7.69%.
As to `COc1ccc(CCn2c(O)c(C=NCCCn3ccnc3)c(=O)[nH]c2=O)cc1OC`, the activity change, negative = inhibition was -107% (active).
Then `Clc1ccccc1CSc1nncn2c1cc1occc12`, with -18.9%.
For `COc1ccccc1CNc1nc(Nc2ccccc2Cl)c2sccc2n1`, the activity change, negative = inhibition was -67.2% (active).
As for `Cc1cc(C)c(C#N)c(Nc2cccc(Br)c2)n1`, the activity change, negative = inhibition was 34%.
In the case of `COc1ccc(OC)c(NC(=O)/C=C/c2ccc(C)o2)c1`, the activity change, negative = inhibition was 33%.
Turning to `CCn1nnc(NC(=O)c2cc(Cl)c(OC)c(Cl)c2)n1`, the activity change, negative = inhibition was 16.3%.
Then `COc1ccc(CNC(=O)/C(C#N)=C/c2cccc(OC)c2OC)cc1`, with -83.6% (active); and `CC1CCCC(NC(=O)COC(=O)[C@@H]2CC(O)CN2S(=O)(=O)c2ccc3c(c2)OCCO3)C1C` (some centres undefined), with 10.5%.
On to `CCOc1ccc2nc(N3CCC(C(=O)Nc4cc(C)ccc4C)CC3)sc2c1`, for which the activity change, negative = inhibition is 20%.
Take `CCc1ccc(C(=O)C(C)OC(=O)CN2C(=O)NC3(CCCC3)C2=O)cc1` (centres undefined): the activity change, negative = inhibition was -31.9%.
Consider `COc1ccc(NC(=O)NCCN2CCN(c3ccc(C)cc3)CC2)c(Cl)c1`, for which the activity change, negative = inhibition was 14.9%.
Turning to `COc1ccccc1Oc1ccc(S(=O)(=O)Nc2cccnc2)cc1`, the activity change, negative = inhibition was -79.4% (active).
Regarding `Cc1ccc(C)c(CN2C(=O)c3ccccc3S(=O)c3ccc(C(=O)N4CCOCC4)cc32)c1` (centres undefined), the activity change, negative = inhibition was 9.82%.
For `CN1c2ccc(Cl)cc2-c2nc(SCC(=O)Nc3cc(F)ccc3F)ncc2S1(=O)=O`, the activity change, negative = inhibition is -32.3%.
With `Clc1ccc(CSc2nncn3c2cc2occc23)cc1` the figure was -20.2%; with `CCOc1ccccc1C(=O)NCC(c1ccc(N(C)C)cc1)N1CCCC1` (centres undefined), -6.83%.
As for `O=C(CNS(=O)(=O)c1cccs1)N1CCN(c2ccccc2Cl)CC1`, the activity change, negative = inhibition was 68.5%.
Take `CCOC(=O)CNC(=O)CSc1ccc2nnc(-c3cccnc3)n2n1`: the activity change, negative = inhibition is 49.6%.
Regarding `CCCS(=O)(=O)N1CCN=C1SCc1cccc(F)c1`, the activity change, negative = inhibition was -70.6% (active).
`CCN(CCCNC(=O)c1cc2cc3cc(OC)ccc3nc2s1)c1ccccc1`: the activity change, negative = inhibition is 44.1%.
`O=C(c1ccccc1)N1CC(=O)N2[C@@H](CO)[C@@H](c3ccc(Br)cc3)[C@@H]2C1`: the activity change, negative = inhibition was 14.7%.
For `Cc1cccc(C)c1-n1nnnc1C1C(=O)NC(=S)N1c1ccccc1` (centres undefined), the activity change, negative = inhibition was 26.7%.
`CC(=O)Nc1ccc(NC(=O)CSc2nnc(C3CC3)n2-c2ccccc2)cc1`: the activity change, negative = inhibition is 0%.
For the compound `COCCNC(=S)N(CCc1c(C)[nH]c2ccc(C)cc12)Cc1cccnc1`, the activity change, negative = inhibition is 5.87%.
In the case of `COc1cc(NC(=O)C2CC(c3ccccc3O)=NO2)c(OC)cc1Cl` (centres undefined), the activity change, negative = inhibition is 0.764%.
Then `CC(C)Nc1ncnc2c1nnn2Cc1ccccc1`, with 45.3%; and `Cc1cccc(NC(c2cccc(F)c2)c2ccc3ccc(C)nc3c2O)n1` (centres undefined), with 84.7%; and `COc1ccccc1CNc1ccc(-c2nc(-c3ccccc3C)no2)cc1[N+](=O)[O-]`, with 3.35%.
Then `CCC1(C)Cc2c(sc3[nH]c(=S)n(Cc4ccccc4)c(=O)c23)CO1` (centres undefined), with -69.4% (active); and `CCOC(=O)c1ccccc1NC(=O)CCc1c(C)nc2c(c1C)c(=O)n(C)c(=O)n2C`, with 5.18%.
With `CC(=O)Nc1ccc(C(=O)OCC(=O)Nc2ccc([N+](=O)[O-])cc2C(F)(F)F)cc1` the figure was -34.7%; with `C=CCN1C=C(C(=O)c2ccccc2)C(=O)CC1`, -25.3%.
`NC(=S)NN=Cc1ccc(OC(=O)COc2cc(Cl)c(Cl)cc2Cl)cn1`: the activity change, negative = inhibition is -75.3% (active).
As to `CC1=C(C(=O)Nc2ccccc2Cl)C(c2cccs2)n2ncnc2N1` (centres undefined), the activity change, negative = inhibition is -15.8%.
Regarding `COc1cc(Cl)c(C)cc1NC(=O)CSc1nnc(CN2CCCC2)o1`, the activity change, negative = inhibition was -9.81%.
On to `CCC1CCC2(CC1)NC(=O)N(CC(=O)Nc1ccc(OC)cc1)C2=O` (centres undefined), for which the activity change, negative = inhibition was -8.02%.
For `O=S(=O)(c1ccc(C2CCCCC2)cc1)N1CCN(c2ccc(Cl)c(Cl)c2)CC1`, the activity change, negative = inhibition is 9.35%.
As to `O=C(NCc1ccc2c(c1)CCN2C(=O)c1ccccc1)Nc1cc(F)ccc1F`, the activity change, negative = inhibition is -84.8% (active).
For `Cc1cc(NC(=O)CS(=O)(=O)c2cn(C)c3ccccc23)no1`, the activity change, negative = inhibition was -74.2% (active).
Turning to `CN1CCN(C(=O)CCc2ncc(C(F)(F)F)cc2Cl)CC1`, the activity change, negative = inhibition was -28.5%.
As for `COc1cccc(CNC(=O)C2CCC(CNS(=O)(=O)c3cccs3)CC2)c1` (centres undefined), the activity change, negative = inhibition was -3.87%.
Then `COc1ccccc1N1CCN(C(=O)c2ccc(Cl)c(S(=O)(=O)N3CCCC3)c2)CC1`, with -64.9% (active); and `CCN1CCN(Cc2nc3c(c(=O)n(C)c(=O)n3C)n2CC(=O)c2ccccc2)CC1`, with -5.14%.
Consider `Cc1ccc(C(=O)COC(=O)C(Cc2c[nH]c3ccccc23)NC(=O)c2ccc(Br)cc2)cc1` (centres undefined), for which the activity change, negative = inhibition is 0%.
In the case of `Cc1c2cnn(-c3ccccc3)c(=O)c2c(C)n1C(C)C(=O)Nc1ccc(Br)cc1F` (centres undefined), the activity change, negative = inhibition was -30.3%.
Consider `OC[C@@H]1CN(Cc2ccncc2)C[C@H](n2cnc3c(N4CCN(c5ccccc5)CC4)ncnc32)O1`, for which the activity change, negative = inhibition was -88% (active).
`CCOc1ccc(NC(=O)C(CC(C)C)N2Cc3ccccc3C2=O)cc1` (centres undefined): the activity change, negative = inhibition was 9.79%.
Then `NC(=O)C1CCN(C(=O)COc2cccc3cccnc23)CC1`, with -88.1% (active).
With `COC(=O)C1CCN(C(=O)c2ccc3oc(Cc4ccc(Cl)cc4)nc3c2)CC1` the figure was 8.67%.
